Laboratory results taken from PubChem BioAssay AID504554 (Johns Hopkins Ion Channel Center, 2011).
The source made the active and inactive calls.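 How the source made its calls: active means peak TRPC4 channel inhibition over 30% at some tested dose, plus a fitted dose response curve; inactive means no inhibition at any dose, or no curve fitted.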

target: Short transient receptor potential channel 4 (Mus musculus) (UniProt Q9QUQ5); experiment: mouse TRPC4 blockers in HEK293 cells – cell-based, HEK293 TRPC4/mu-opioid, concentration-response, selectivity assay for TRPC6 selective inhibitor project, SAR follow-up (AID 504554); conditions: DAMGO-evoked Fluo-4 calcium ratio; series mostly up to 6.67 µM
Sequence (Q9QUQ5 whole entry, looked up): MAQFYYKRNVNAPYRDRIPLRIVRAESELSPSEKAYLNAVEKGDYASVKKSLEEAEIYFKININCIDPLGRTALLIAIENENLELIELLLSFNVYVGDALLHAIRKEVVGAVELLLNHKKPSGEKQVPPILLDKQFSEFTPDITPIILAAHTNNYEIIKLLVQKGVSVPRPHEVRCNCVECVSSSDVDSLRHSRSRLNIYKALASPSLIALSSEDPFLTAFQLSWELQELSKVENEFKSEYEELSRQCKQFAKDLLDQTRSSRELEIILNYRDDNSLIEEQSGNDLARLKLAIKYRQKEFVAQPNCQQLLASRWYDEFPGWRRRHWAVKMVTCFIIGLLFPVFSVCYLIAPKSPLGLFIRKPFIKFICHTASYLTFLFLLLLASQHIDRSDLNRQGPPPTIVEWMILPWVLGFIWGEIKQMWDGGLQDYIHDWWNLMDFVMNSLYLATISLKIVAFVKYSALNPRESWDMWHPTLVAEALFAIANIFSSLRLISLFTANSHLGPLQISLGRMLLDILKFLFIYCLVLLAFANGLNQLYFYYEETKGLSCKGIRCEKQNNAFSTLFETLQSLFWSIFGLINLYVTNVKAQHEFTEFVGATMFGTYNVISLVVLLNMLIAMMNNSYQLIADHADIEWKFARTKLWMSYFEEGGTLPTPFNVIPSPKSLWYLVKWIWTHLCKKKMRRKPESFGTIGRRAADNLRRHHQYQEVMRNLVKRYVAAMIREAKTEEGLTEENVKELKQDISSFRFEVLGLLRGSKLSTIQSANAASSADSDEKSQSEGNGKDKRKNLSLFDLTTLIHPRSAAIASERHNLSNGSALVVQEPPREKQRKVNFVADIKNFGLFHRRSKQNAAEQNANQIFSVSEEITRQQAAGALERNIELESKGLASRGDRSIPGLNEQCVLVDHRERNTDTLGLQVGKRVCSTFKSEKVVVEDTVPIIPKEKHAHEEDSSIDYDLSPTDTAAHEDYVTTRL

outcome, inactive:
COc1ccccc1CNc1ccc2c(c1)ncn2C(C)(C)C
COc1cccc(CNc2ccc3c(c2)ncn3C)c1OC
COc1ccc(CNc2ccc3c(c2)ncn3-c2ccccc2)cc1
CC(C)(C)n1cnc2cc(NC(=O)c3ccccc3)ccc21
CC(C)(C)n1cnc2cc(NCc3ccc(Cl)cc3Cl)ccc21
COc1ccc(CNc2ccc3c(c2)ncn3C(C)(C)C)cc1OC
CC(C)(C)n1cnc2cc(NCc3ccc(Br)cc3)ccc21
CC(C)(C)n1cnc2cc(NCc3cccc4ccccc34)ccc21
CCOc1ccc(CNc2ccc3c(c2)ncn3-c2ccccc2)cc1
COc1cc(C(=O)Nc2ccc3c(c2)ncn3C(C)(C)C)cc(OC)c1OC
COc1ccc(CNc2ccc3c(c2)ncn3C(C)(C)C)cc1
Cc1ccc(CNc2ccc3c(c2)ncn3C(C)(C)C)cc1
COc1ccc(OC)c(CNc2ccc3c(c2)ncn3C(C)(C)C)c1
CC(C)(C)n1cnc2cc(NCc3ccccc3O)ccc21
CCOc1ccccc1CNc1ccc2c(c1)ncn2C(C)(C)C
CCOc1ccc(CNc2ccc3c(c2)ncn3C(C)(C)C)cc1
COc1cccc(CNc2ccc3c(c2)ncn3C(C)(C)C)c1OC
CC(C)c1ccc(CNc2ccc3c(c2)ncn3C(C)(C)C)cc1
CC(C)(C)n1cnc2cc(NCc3cccs3)ccc21
COc1ccc(CNc2ccc3c(c2)ncn3C(C)(C)C)c(OC)c1
CN(C)c1ccc(CNc2ccc3c(c2)ncn3C(C)(C)C)cc1
CC(C)(C)n1cnc2cc(NC(=O)c3ccc(Cl)cc3)ccc21
CCN(CC)c1ccc(CNc2ccc3c(c2)ncn3C(C)(C)C)cc1
CC(C)(C)n1cnc2cc(NCc3ccccc3Cl)ccc21
CCC(=O)Nc1ccc2c(c1)ncn2C(C)(C)C
CC(C)(C)n1cnc2cc(NCc3cccc(Br)c3)ccc21
CCc1ccc(CNc2ccc3c(c2)ncn3C(C)(C)C)cc1
CCOc1ccc(CNc2ccc3c(c2)ncn3C)cc1
CCCC(=O)Nc1ccc2c(c1)ncn2C(C)(C)C
CC(C)(C)n1cnc2cc(NCc3ccco3)ccc21
CC(=O)Nc1ccc2c(c1)ncn2C(C)(C)C
CC(C)(C)n1cnc2cc(NC(=O)c3cccs3)ccc21
